# Experimental data published in PubChem BioAssay (NCATS).
# Unmarked numbers belong to inactive results. Inconclusive results are not listed. The source made the active and inactive calls. Unless noted, calls follow the shape of the dose curve; as a rule, active = well fitted curve in the direction sought with a large enough effect; inconclusive = small, poorly fitted or top-dose-only effect, or another doubt; inactive = no such curve, though single readings can be large; an effect the other way counts as inactive or inconclusive.
# How the values were obtained:
# [1] = target: Cytochrome P450 1A2 (Homo sapiens) (UniProt P05177); test: p450-cyp1a2 (AID 410; calls by dose curve;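 also: -100% = full effect of reference inhibitor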)
# Sequence of Cytochrome P450 1A2 (Homo sapiens) (P05177 whole entry, looked up): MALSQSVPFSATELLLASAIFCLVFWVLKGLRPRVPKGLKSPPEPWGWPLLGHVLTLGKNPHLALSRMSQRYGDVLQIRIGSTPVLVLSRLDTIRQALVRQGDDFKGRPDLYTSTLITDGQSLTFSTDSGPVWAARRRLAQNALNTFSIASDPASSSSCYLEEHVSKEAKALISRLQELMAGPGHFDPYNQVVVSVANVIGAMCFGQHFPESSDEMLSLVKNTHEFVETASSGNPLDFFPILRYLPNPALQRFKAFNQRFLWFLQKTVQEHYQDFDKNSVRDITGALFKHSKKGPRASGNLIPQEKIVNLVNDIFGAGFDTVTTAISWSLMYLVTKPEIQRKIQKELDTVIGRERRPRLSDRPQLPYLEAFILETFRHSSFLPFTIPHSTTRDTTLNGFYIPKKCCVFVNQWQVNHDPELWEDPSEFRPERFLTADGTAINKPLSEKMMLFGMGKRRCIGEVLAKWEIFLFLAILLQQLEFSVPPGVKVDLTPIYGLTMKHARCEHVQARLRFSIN
# How it was run: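 Inhibition was calculated relative to 57 uM furafylline (full inhibition). The reaction used human CYP1A2 at 20nM with Luciferin-ME at its Km, 100uM, driven by an NADPH-regenerating system for 60 min at room temperature.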
# [2] = NFAT Signaling Pathway (AID 444; active = well fitted curve in either direction with a large enough effect, not every such curve was filed as active;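 also: carbachol stimulus at about its EC50 of 1 µM final; % is scaled to controls: 0 for no effect and ±100 for the full control effect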); conditions: Jurkat NFAT-bla M1, carbachol, beta-lactamase ratio, 5 h; at 17.2 µM (top of the series) unless noted
# How it was run: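 Jurkat cells carrying an NFAT-driven β-lactamase reporter and co-transfected muscarinic M1 receptor were treated with compound plus carbachol (1 uM final, an EC50 level) for 5 h at 37 °C. CCF4 loading followed for 1 h at RT; 460/530 nm ratio gave %activity.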
# [3] = target: Glucocorticoid receptor (Homo sapiens) (UniProt P04150); test: GR-GFP Redistribution (AID 450;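 active = compounds whose dose series gives a full or clear partial fitted curve of increased nuclear translocation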; also: potency is read from the fitted curve at half-maximal effect)
# Sequence of Glucocorticoid receptor (Homo sapiens) (P04150 whole entry, looked up, the tested form may be a part): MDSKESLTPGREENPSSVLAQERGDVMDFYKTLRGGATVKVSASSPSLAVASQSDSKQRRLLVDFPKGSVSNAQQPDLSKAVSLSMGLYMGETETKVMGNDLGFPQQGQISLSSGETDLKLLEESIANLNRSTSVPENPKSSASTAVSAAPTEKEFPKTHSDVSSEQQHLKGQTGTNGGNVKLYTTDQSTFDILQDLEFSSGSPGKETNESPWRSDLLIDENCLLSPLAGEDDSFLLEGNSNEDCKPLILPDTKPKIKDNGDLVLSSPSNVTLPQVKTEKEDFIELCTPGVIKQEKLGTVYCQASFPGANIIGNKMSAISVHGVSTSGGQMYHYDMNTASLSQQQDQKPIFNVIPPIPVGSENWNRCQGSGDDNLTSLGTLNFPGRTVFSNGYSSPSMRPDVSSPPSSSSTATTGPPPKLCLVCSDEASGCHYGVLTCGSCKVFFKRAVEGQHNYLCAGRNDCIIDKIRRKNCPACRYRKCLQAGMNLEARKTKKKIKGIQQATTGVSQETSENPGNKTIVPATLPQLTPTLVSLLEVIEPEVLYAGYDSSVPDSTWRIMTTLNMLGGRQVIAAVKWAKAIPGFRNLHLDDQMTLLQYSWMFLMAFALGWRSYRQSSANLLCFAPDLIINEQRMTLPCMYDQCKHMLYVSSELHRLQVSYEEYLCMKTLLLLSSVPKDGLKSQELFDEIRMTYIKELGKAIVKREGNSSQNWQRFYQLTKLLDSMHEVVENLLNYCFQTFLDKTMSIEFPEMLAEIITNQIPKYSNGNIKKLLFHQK
# [4] = target: Glucocorticoid receptor (Homo sapiens) (UniProt P04150); test: GR-EFC Redistribution (AID 451; calls by dose curve; also: potency is read from the fitted curve at half-maximal effect); conditions: CHO-K1 GR-EFC translocation, beta-gal luminescence, 2 h
# How it was run: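 CHO-K1 cells stably expressing nuclear-localized β-gal enzyme acceptor and GR fused C-terminally to the enzyme donor fragment; ligand-driven nuclear translocation restores β-gal by complementation. Compounds titrated up to 46 uM final, 2 h at 37 °C; luminescence read.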
# [5] = target: Mitogen-activated protein kinase 10 (Mus musculus) (UniProt Q61831); test: JNK3 AlphaScreen Assay (AID 530; active = well fitted curve in either direction with a large enough effect, not every such curve was filed as active;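 also: kinase came from lysate of stimulated human HepG2 cells; signal reports phosphorylation of biotinylated GST-cJun 1-79 at Ser73 with 10 µM ATP; % is scaled to controls: 0 for no effect and ±100 for the full control effect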)
# How it was run: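 JNK3 came from HepG2 lysates pre-activated with IL-1beta and TNF-alpha and phosphorylated biotinylated GST-cJun (1-79) at 10 uM ATP, pH 7.6, room temperature. Compounds were titrated. AlphaScreen signal used anti-phospho-cJun (Ser73) antibody.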
# [6] = target: 3',5'-cyclic-AMP phosphodiesterase 4B (Homo sapiens) (UniProt Q07343); test: qHTS Assay for Inhibitors of PDE-IV (AID 607; active = well fitted activation curve with a large enough effect in the main read-out, with a control signal flat, not every such curve was filed as active; also: % of control where 0% means no effect)
# Sequence of 3',5'-cyclic-AMP phosphodiesterase 4B (Homo sapiens) (Q07343 whole entry, looked up): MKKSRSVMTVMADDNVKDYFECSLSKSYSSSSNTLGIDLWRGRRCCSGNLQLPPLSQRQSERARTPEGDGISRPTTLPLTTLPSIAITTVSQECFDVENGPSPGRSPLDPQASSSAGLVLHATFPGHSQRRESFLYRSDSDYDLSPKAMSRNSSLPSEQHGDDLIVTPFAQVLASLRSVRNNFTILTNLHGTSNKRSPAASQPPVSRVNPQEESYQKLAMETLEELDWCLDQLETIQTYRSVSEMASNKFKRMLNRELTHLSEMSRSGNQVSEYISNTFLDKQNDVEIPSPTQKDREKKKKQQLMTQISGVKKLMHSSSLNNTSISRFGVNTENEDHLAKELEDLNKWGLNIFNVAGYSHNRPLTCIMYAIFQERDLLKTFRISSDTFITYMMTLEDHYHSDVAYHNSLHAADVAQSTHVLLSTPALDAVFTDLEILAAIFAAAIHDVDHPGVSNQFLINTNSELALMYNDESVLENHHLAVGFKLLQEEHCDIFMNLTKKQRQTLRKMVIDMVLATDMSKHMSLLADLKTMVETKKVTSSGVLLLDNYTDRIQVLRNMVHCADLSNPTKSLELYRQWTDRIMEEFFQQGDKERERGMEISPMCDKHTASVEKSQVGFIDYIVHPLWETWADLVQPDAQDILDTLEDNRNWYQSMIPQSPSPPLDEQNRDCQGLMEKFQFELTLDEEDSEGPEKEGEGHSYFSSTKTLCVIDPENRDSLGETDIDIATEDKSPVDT
# How it was run: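 The readout is membrane depolarisation from a cAMP-sensing CNG channel, detected with a potential dye at ex 535/em 590. Cells were HEK293-derived (endogenous PDE-IV) at 1000 cells/well, titrated up to 22.9 uM final.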
# [7] = target: ATP-dependent 6-phosphofructokinase (Trypanosoma brucei brucei) (UniProt O15648); test: qHTS Assay to Find Inhibitors of T. brucei phosphofructokinase: hit validation (AID 492961);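 also: luminescence reports ADP formed as PFK phosphorylates fructose-6-phosphate with ATP; % is scaled to controls: 0 for no effect and ±100 for the full control effect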
# Sequence of ATP-dependent 6-phosphofructokinase (Trypanosoma brucei brucei) (O15648 whole entry, looked up): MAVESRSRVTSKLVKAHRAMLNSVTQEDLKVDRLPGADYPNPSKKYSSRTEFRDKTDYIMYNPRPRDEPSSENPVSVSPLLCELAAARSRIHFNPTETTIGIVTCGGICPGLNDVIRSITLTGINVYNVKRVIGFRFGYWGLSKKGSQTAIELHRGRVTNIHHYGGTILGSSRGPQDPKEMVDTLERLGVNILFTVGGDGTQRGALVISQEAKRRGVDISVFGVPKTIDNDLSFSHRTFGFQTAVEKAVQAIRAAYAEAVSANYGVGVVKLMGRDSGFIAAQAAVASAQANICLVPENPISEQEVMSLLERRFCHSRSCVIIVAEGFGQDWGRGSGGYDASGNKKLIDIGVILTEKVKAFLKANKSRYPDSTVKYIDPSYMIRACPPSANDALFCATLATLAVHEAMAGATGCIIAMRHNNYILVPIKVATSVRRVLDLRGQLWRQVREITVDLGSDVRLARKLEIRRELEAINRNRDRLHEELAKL
# How it was run: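 Percent activity derived from corrected luminescence, normalized between 0x and 1x enzyme controls, then fitted to concentration-response curves. Conditions: 1.25 nM PFK, 0.1 mM ATP, 0.5 mM F6P, 45 min RT.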
# [8] = S16 Schwann cell PMP22 intronic element firefly luciferase assay (AID 624032); also: potency is read from the fitted curve at half-maximal effect; nearly all actives have a fitted effect of over 30% in size
# How it was run: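 Rat S16 Schwann cells stably carrying a PMP22 intronic element-driven Fluc reporter were seeded overnight, then exposed to compounds for 24 h at 37 °C. Luminescence was normalized to PTC124 (positive control) and DMSO (0% activity).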
# [9] = qHTS profiling for inhibitors of Plasmodium falciparum proliferation (AID 504749); also: potency is read from the fitted curve at half-maximal effect; nearly all actives have a fitted effect of over 60% in size; conditions: P. falciparum in erythrocytes, SYBR Green DNA, 72 h
# How it was run: (§1)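 P. falciparum-infected erythrocytes (0.3% parasitemia, 2.5% hematocrit final) were exposed to compounds for 72 h at 37 C in 5% CO2, then lysed with SYBR Green buffer overnight at room temperature; parasite DNA fluorescence was normalized to artemisinin and DMSO controls.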
# 3D7 = test: as above; conditions: P. falciparum in erythrocytes, SYBR Green DNA, 72 h; series mostly up to 28.7 µM
# How it was run: as §1
# 7G8 = test: as above; conditions: P. falciparum in erythrocytes, SYBR Green DNA, 72 h; series mostly up to 28.7 µM
# How it was run: as §1
# AA1029 = test: as above; conditions: P. falciparum in erythrocytes, SYBR Green DNA, 72 h; series mostly up to 28.7 µM
# How it was run: as §1
# AS120 = test: as above; conditions: P. falciparum in erythrocytes, SYBR Green DNA, 72 h; series mostly up to 28.7 µM
# How it was run: as §1
# ATS189 = test: as above; conditions: P. falciparum in erythrocytes, SYBR Green DNA, 72 h; series mostly up to 28.7 µM
# How it was run: as §1
# ATS95 = test: as above; conditions: P. falciparum in erythrocytes, SYBR Green DNA, 72 h; series mostly up to 28.7 µM
# How it was run: as §1
# C2A = test: as above; conditions: P. falciparum in erythrocytes, SYBR Green DNA, 72 h; series mostly up to 28.7 µM
# How it was run: as §1
# CP185 = test: as above; conditions: P. falciparum in erythrocytes, SYBR Green DNA, 72 h; series mostly up to 28.7 µM
# How it was run: as §1
# CP191 = test: as above; conditions: P. falciparum in erythrocytes, SYBR Green DNA, 72 h; series mostly up to 28.7 µM
# How it was run: as §1
# CP192 = test: as above; conditions: P. falciparum in erythrocytes, SYBR Green DNA, 72 h; series mostly up to 28.7 µM
# How it was run: as §1
# CP194 = test: as above; conditions: P. falciparum in erythrocytes, SYBR Green DNA, 72 h; series mostly up to 28.7 µM
# How it was run: as §1
# CP201 = test: as above; conditions: P. falciparum in erythrocytes, SYBR Green DNA, 72 h; series mostly up to 28.7 µM
# How it was run: as §1
# CP203 = test: as above; conditions: P. falciparum in erythrocytes, SYBR Green DNA, 72 h; series mostly up to 28.7 µM
# How it was run: as §1
# CP211 = test: as above; conditions: P. falciparum in erythrocytes, SYBR Green DNA, 72 h; series mostly up to 28.7 µM
# How it was run: as §1
# CP215 = test: as above; conditions: P. falciparum in erythrocytes, SYBR Green DNA, 72 h; series mostly up to 28.7 µM
# How it was run: as §1
# CP217 = test: as above; conditions: P. falciparum in erythrocytes, SYBR Green DNA, 72 h; series mostly up to 28.7 µM
# How it was run: as §1
# CP237 = test: as above; conditions: P. falciparum in erythrocytes, SYBR Green DNA, 72 h; series mostly up to 28.7 µM
# How it was run: as §1
# CP238 = test: as above; conditions: P. falciparum in erythrocytes, SYBR Green DNA, 72 h; series mostly up to 28.7 µM
# How it was run: as §1
# CP247 = test: as above; conditions: P. falciparum in erythrocytes, SYBR Green DNA, 72 h; series mostly up to 28.7 µM
# How it was run: as §1
# CP250 = test: as above; conditions: P. falciparum in erythrocytes, SYBR Green DNA, 72 h; series mostly up to 28.7 µM
# How it was run: as §1
# CP252 = test: as above; conditions: P. falciparum in erythrocytes, SYBR Green DNA, 72 h; series mostly up to 28.7 µM
# How it was run: as §1
# CP256 = test: as above; conditions: P. falciparum in erythrocytes, SYBR Green DNA, 72 h; series mostly up to 28.7 µM
# How it was run: as §1
# CP260 = test: as above; conditions: P. falciparum in erythrocytes, SYBR Green DNA, 72 h; series mostly up to 28.7 µM
# How it was run: as §1
# CP262 = test: as above; conditions: P. falciparum in erythrocytes, SYBR Green DNA, 72 h; series mostly up to 28.7 µM
# How it was run: as §1
smiles,measurement,setting,value
CC[C@]1([C@H]2O[C@@H]([C@@H]3O[C@](O)(CO)[C@@H](C)C[C@H]3C)C[C@H]2C)CC[C@@H]([C@]2(C)CC[C@@]3(C[C@@H](O)[C@@H](C)[C@@H]([C@H](C)[C@H](OC)[C@H](C)C(=O)O)O3)O2)O1,Potency,[1],inactive
same,"activity change, negative = inhibition",[2],20.4%
same,Potency,[3],> 20600 nM
same,Potency,[4],> 20600 nM
same,Potency,[5],inactive
same,Potency,[6],inactive
same,Potency,[7],inactive
same,Potency,[8],510 nM (active)
same,Potency,[9]; parasite line A,25.1 nM (active)
same,Potency,[9]; parasite line B,25.1 nM (active)
same,Potency,3D7,25.1 nM (active)
same,Potency,7G8,15.8 nM (active)
same,Potency,AA1029,39.8 nM (active)
same,Potency,AS120,22.4 nM (active)
same,Potency,ATS189,50.1 nM (active)
same,Potency,ATS95,50.1 nM (active)
same,Potency,C2A,28.2 nM (active)
same,Potency,CP185,50.1 nM (active)
same,Potency,CP191,31.6 nM (active)
same,Potency,CP192,33.8 nM (active)
same,Potency,CP194,33.8 nM (active)
same,Potency,CP201,42.6 nM (active)
same,Potency,CP203,23.9 nM (active)
same,Potency,CP211,33.8 nM (active)
same,Potency,CP215,33.8 nM (active)
same,Potency,CP217,39.8 nM (active)
same,Potency,CP237,17.8 nM (active)
same,Potency,CP238,35.5 nM (active)
same,Potency,CP247,31.6 nM (active)
same,Potency,CP250,39.8 nM (active)
same,Potency,CP252,35.5 nM (active)
same,Potency,CP256,50.1 nM (active)
same,Potency,CP260,20 nM (active)
same,Potency,CP262,26.9 nM (active)
